Shown are actives, neighbours in structure and some others; about 7.9% of the full set was active somewhere.
Marburg entry inh: inhibitors of Marburg virus binding or cell entry; Potency, µM (titrated, usually from 37.8 µM), usual class: inhibitors; 300,000 compounds, 1.8% hits; Marburg virus pseudotyped entry inhibition, cell reporter; calls by dose curve; tested in HEK293 cells
HCMV inh: human cytomegalovirus inhibition; AID 1259415; HFF cells, HCMV-luciferase reporter, 72 h; active compounds read low; activity change, negative = inhibition, % at 57.5 µM; 410,000 compounds, 4.5% hits; in the data active = activity change below about -60%; inconclusive = no clear call, values can overlap the other calls; inactive = above about -39%
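Cell-based, HFFs, 1000 cells/well, 16 h 37C; cpds in DMSO + HCMV-luc, MOI 1 PFU/cell; 72 h 37C; OneGlo luminescence after 5 min RT; norm. to buffer vs Salinomycin 10uM.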
Lassa entry inh: inhibitors of Lassa virus binding or cell entry. Lassa virus pseudotype entry inhibition, cell reporter. Potency, µM (series often up to 37.9 µM), usual class: inhibitors. 300,000 compounds, 1.2% hits. AID 540256; calls by dose curve; tested in HEK293 cells; note: nearly all actives have a fitted effect of over 50% in size
HCV inhibitor: blocks hepatitis C virus | Huh7.5.1 HCVcc-Cre infection, luciferase reporter, 44 h | Potency, µM (series often up to 41.8 µM), most hits filed as inhibitors | 340,000 compounds, 3.4% hits | AID 651820; active = well fitted inhibition curve with a large enough effect; inconclusive = small, poorly fitted or top-dose-only effect, or another doubt; inactive = no such curve, though single readings can be large or run the other way
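Cells (1,000/well) were plated 4 h before compound, then infected with HCVcc-Cre virus (~0.5 moi). After 44 h further culture, infection was read as luciferase luminescence following a 15 min substrate incubation at room temperature.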
FMDV inh: antivirals against foot and mouth disease virus | FMDV antiviral cell-based qHTS | Potency, µM (highest dose often 57.9 µM), most hits filed as inhibitors | 410,000 compounds, 1.2% hits; calls by dose curve; tested in HEK293T cells; note: read-out not given here; nearly all actives have a fitted effect of over 45% in size
Hits are given with their value; . = inactive; ? = inconclusive; / = no result given; + = active, no number; ! = a repeat was not active.

SMILES	Marburg entry inh	HCMV inh	Lassa entry inh	HCV inhibitor	FMDV inh
O=C(c1cc(-c2ccccc2Cl)on1)N1CCCC1	11µM	?	?	.	.
CCn1c2ccc(/C(C)=N\O)cc2c2cc(/C(C)=N\O)ccc21	.	.	.	10µM	.
CC(C)(C)n1nc2c(c1NC(=O)c1cc([N+](=O)[O-])ccc1Cl)CS(=O)(=O)C2	/	+	/	.	?
Cc1nc(N)nc(N(C)c2ccccc2)c1Br	?	.	?	.	.
CC(=O)c1ccc(S(=O)(=O)N(C)CC(=O)NCC2CCCCC2)cc1	.	.	.	.	.
CC1(C(=O)Nc2cccc(C#N)c2)CCN1C(=O)Cc1ccc(-c2ccccc2)cc1 (stereo not given)	/	-61	/	/	25µM
O=c1[nH]c2ccccc2n1CCCN1CCC(n2c(=O)[nH]c3cc(Cl)ccc32)CC1	11µM!	-79	?	?	?
CN(C1=C(NC(=O)c2ccccc2)C(=O)c2ccccc2C1=O)C1CCS(=O)(=O)C1 (stereo not given)	?	-99	?	?	10µM
Cc1ccccc1CN1CCN(CC(=O)NCCCN2CCN(c3ccc(F)cc3)CC2)C1=O	?	.	.	10µM	.
Clc1ccc2c(c1)C(C1=NCCN1)c1ccccc1CS2 (stereo not given)	1.3µM	.	?	?	.
O=C(COc1cccc(Br)c1)Nc1ccc(Cl)c(S(=O)(=O)N2CCOCC2)c1	?	.	.	?	?
COc1ccc(-c2cc(C(=O)N3CCc4c(cnc(C)c4CNC(=O)c4ccsc4)C3)[nH]n2)cc1	/	/	/	/	.
O=C1N[C@@H](Cc2c[nH]c3ccccc23)C(=O)N[C@H]1Cc1c[nH]c2ccccc12	/	/	/	/	.
CCOC(=O)c1ccc2[nH]c3c(c2c1)CCCC3	/	.	/	.	.
CC1(C)Cc2c(c(N3CCOCC3)nc3sc4c(NN)ncnc4c23)CS1	?	-88.2	.	?	.
CC(Sc1nnc(-c2ccncc2)n1-c1ccc(F)cc1)C(=O)NC1CC1 (stereo not given)	/	?	/	.	.
COc1ccc(CN2CCOc3ccc(CN4CCC(O)CC4)cc3C2)c(OC)c1OC	/	/	/	/	.
O=C(Nc1ccc(S(=O)(=O)NC2=NCCCCC2)cc1)c1ccc(Cl)c([N+](=O)[O-])c1	/	?	/	?	.
COC(=O)CN1C(=O)[C@H]2[C@@H](c3ccc(C)o3)N3C(=O)CN(Cc4ccccc4)C(=O)[C@@]3(C)[C@H]2C1=O	/	-83	/	.	.
CCOc1c(CNc2nnnn2C)cccc1OC	.	.	.	.	.
COc1ccc(C(=O)COC(=O)C(Cc2c[nH]c3ccccc23)NC(=O)c2ccc(C(C)(C)C)cc2)cc1 (stereo not given)	/	.	1.3µM	/	.
CCOC(=O)C1=C(COC(=O)CCc2ccccc2)NC(=O)NC1C (stereo not given)	/	.	/	.	.
CC(C)(C)N1C(=O)[C@@H]2[C@H]3[C@H](O)[C@H](O)CC(=NOCc4ccccc4)[C@H]3CC[C@H]2C1=O	.	/	/	/	/
N#C[C@@H](c1ccccc1)C1CCN(S(=O)(=O)CCCCl)CC1	/	.	/	/	/
COc1c(C)cc(C(O)c2ncc(-c3ccccc3C)[nH]2)cc1C (stereo not given)	/	.	/	/	.
SMILES	Marburg entry inh	HCMV inh	Lassa entry inh	HCV inhibitor	FMDV inh
COc1cccc(NC(=O)N(C)C[C@H]2Oc3ncc(Br)cc3C(=O)N([C@H](C)CO)C[C@H]2C)c1	/	.	/	/	.
O=C(Nc1ccc2oc(=O)ccc2c1)c1ccc(-c2cccc(Cl)c2)o1	/	-64	/	10µM	.
COc1ccc2[nH]c3c(c2c1)CCN1C(=O)N([C@@H](C)C(=O)NCc2ccccc2)C(=O)[C@]31C	/	.	/	.	.
Oc1ccc(-c2n[nH]c(=S)n2-c2ccc3c(c2)OCCO3)c(O)c1	?	-101.1	?	.	2µM
O=Cc1ccc([B-](F)(F)F)s1	/	.	/	.	.
Cc1ccc(S(=O)(=O)N2CCN(C(=O)COC(=O)c3ccccc3OC(F)F)CC2)c(C)c1	/	.	/	.	.
CCCCCn1c(=N)n(CC(O)COc2cccc(C)c2)c2ccccc21 (stereo not given)	?	-105	?	/	?
CCOC(=O)C1=C(C)NC2=C(C(=O)CCC2)C1c1ccsc1 (stereo not given)	.	/	/	/	/
Cc1nn(-c2ccccc2)c(C)c1C(=O)OC(C)C(=O)NC1CCCCC1C (stereo not given)	/	?	/	11µM	?
Cc1ccc(NC(=O)Cn2cnc3sc(C(=O)O)c(C)c3c2=O)cc1Cl	/	.	?	/	.
O=C(c1ccc([N+](=O)[O-])cc1)N1CCN(C(=O)C2CCCCC2)CC1	.	.	.	.	.

Screening results (PubChem BioAssay)
